Data as given in PubChem BioAssay (NCI).
Compounds without any hit were thinned out: in the full panel of roughly 83,000, 20% have a hit.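 Plates (96-well) were seeded with cells, treated with compound at one concentration, and incubated for 48 hours before percent growth was determined.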 Active and inactive are the calls of the source. Rule for the calls: active = growth percent below 10; inactive = the rest.

Assays:
Test in all cases: NCI-60 one-dose screen, 48 h (100 = growth as untreated, 0 = no growth, -100 = all killed)
Details in all cases: 10 µM unless noted
DU-145 prostate = test system: DU-145 prostate
K-562 leukemia = test system: K-562 leukemia
MALME-3M melanoma = test system: MALME-3M melanoma
MDA-MB-231 breast = test system: MDA-MB-231 breast
RXF 393 renal = test system: RXF 393 renal
SF-268 CNS = test system: SF-268 CNS
SF-295 CNS = test system: SF-295 CNS
SF-539 CNS = test system: SF-539 CNS
UACC-257 melanoma = test system: UACC-257 melanoma
M14 melanoma = test system: M14 melanoma

Measured: growth

Cc1cc(C)cc(C(=O)Nc2cccc(C#Cc3cccc4[nH]nc(N)c34)c2)c1
active: K-562 leukemia 9.8% | RXF 393 renal -10.9%
inactive: DU-145 prostate 71.9% | MALME-3M melanoma 86.2% | MDA-MB-231 breast 40% | SF-268 CNS 55% | SF-295 CNS 65% | SF-539 CNS 38.6% | UACC-257 melanoma 90.7% | M14 melanoma 43.5%

COc1ccc(-n2c(SCc3n[nH]c(=S)o3)nc3ccc(Cl)cc3c2=O)cc1
inactive: DU-145 prostate 96.3% | K-562 leukemia 99.6% | MALME-3M melanoma 95.3% | MDA-MB-231 breast 94.6% | RXF 393 renal 89.5% | SF-268 CNS 92.1% | SF-295 CNS 97.3% | SF-539 CNS 91.5% | UACC-257 melanoma 102% | M14 melanoma 112%

O=C(CSc1nc2ccccc2c(=O)n1-c1ccccc1)Nc1ccc(-c2nc3ccc([N+](=O)[O-])cc3[nH]2)cc1
inactive: DU-145 prostate 84.2% | K-562 leukemia 42.7% | MALME-3M melanoma 71.1% | MDA-MB-231 breast 76.8% | RXF 393 renal 64.5% | SF-268 CNS 76.2% | SF-295 CNS 103% | SF-539 CNS 78.2% | UACC-257 melanoma 95.8% | M14 melanoma 93.3%

c1cn2c(ccc3nc(-c4cn[nH]c4)c4c(c32)CCCC4)n1
inactive: DU-145 prostate 52% | K-562 leukemia 85.6% | MALME-3M melanoma 29% | MDA-MB-231 breast 77.1% | RXF 393 renal 43.6% | SF-268 CNS 77.5% | SF-295 CNS 42.6% | SF-539 CNS 63.9% | UACC-257 melanoma 63.5% | M14 melanoma 32.1%

CN1c2ccccc2Sc2cc(C=C(C#N)C#N)ccc21
inactive: DU-145 prostate 110% | K-562 leukemia 101% | MALME-3M melanoma 98.3% | MDA-MB-231 breast 92.3% | RXF 393 renal 92.1% | SF-268 CNS 105% | SF-295 CNS 103% | SF-539 CNS 101% | UACC-257 melanoma 97.5% | M14 melanoma 96%

Nc1cc(-c2c[nH]c3ccc(Br)cc23)nc2cc(-c3c[nH]c4ccc(Br)cc34)nn12
active: K-562 leukemia 1.82% | MDA-MB-231 breast 7.95% | SF-295 CNS 6.52% | SF-539 CNS -4.74% | M14 melanoma -52.1%
inactive: DU-145 prostate 24.2% | MALME-3M melanoma 45.6% | RXF 393 renal 28.4% | SF-268 CNS 27.8% | UACC-257 melanoma 65%

Cc1ccc2c(c1)C(=O)/C(=C/c1cccc(F)c1)S2
inactive: DU-145 prostate 111% | K-562 leukemia 90.7% | MALME-3M melanoma 97.9% | MDA-MB-231 breast 99.8% | RXF 393 renal 96.6% | SF-268 CNS 101% | SF-295 CNS 105% | SF-539 CNS 100% | UACC-257 melanoma 103% | M14 melanoma 109%

Nc1nc(Nc2ccccc2SSc2ccccc2Nc2nc(N)nc(-c3ccc4ccccc4c3)n2)nc(-c2ccc3ccccc3c2)n1
inactive: DU-145 prostate 60.7% | K-562 leukemia 69.7% | MALME-3M melanoma 93.1% | MDA-MB-231 breast 60.9% | RXF 393 renal 79.5% | SF-268 CNS 74.9% | SF-295 CNS 67.7% | SF-539 CNS 99% | UACC-257 melanoma 112% | M14 melanoma 95%

N#C/C(=C\c1ccc(-c2ccc(Cl)cc2Cl)o1)c1ccc(F)cc1
inactive: DU-145 prostate 102% | K-562 leukemia 92.5% | MALME-3M melanoma 98.7% | MDA-MB-231 breast 83.4% | RXF 393 renal 67.5% | SF-268 CNS 92.3% | SF-295 CNS 99.8% | SF-539 CNS 89.9% | UACC-257 melanoma 104% | M14 melanoma 95.3%

CN1CCN(Cc2ccc(NC(=O)c3cncc(C#Cc4cnn5cccnc45)c3)cc2C(F)(F)F)CC1
inactive: SF-295 CNS 56.7% | SF-539 CNS 14.8% | UACC-257 melanoma 44.5%
active: DU-145 prostate 6.94% | K-562 leukemia -11.5% | MALME-3M melanoma -16.7% | MDA-MB-231 breast 5.29% | RXF 393 renal -76.5% | SF-268 CNS -5.38% | M14 melanoma -43.9%

O=C1/C(=C/C=C/c2ccco2)SC(=S)N1c1ccccc1
active: RXF 393 renal -33.5%
inactive: DU-145 prostate 97.6% | K-562 leukemia 64.6% | MALME-3M melanoma 15.5% | MDA-MB-231 breast 80.3% | SF-268 CNS 108% | SF-295 CNS 91.3% | SF-539 CNS 90.3% | UACC-257 melanoma 83.2% | M14 melanoma 40.7%

CC(C)(C)CC(C)(C)n1nnnc1C(Nc1nccs1)c1cc2cccc3ccc4cccc1c4c32 (stereo not given)
inactive: DU-145 prostate 107% | K-562 leukemia 111% | MALME-3M melanoma 94% | MDA-MB-231 breast 97.2% | RXF 393 renal 119% | SF-268 CNS 94.8% | SF-295 CNS 94.9% | SF-539 CNS 92.7% | UACC-257 melanoma 104% | M14 melanoma 111%

COc1cccc(N2CCN(c3ncnc4c3[nH]c3ccc(F)cc34)C[C@H]2C)c1
inactive: DU-145 prostate 81.5% | K-562 leukemia 26.6% | MALME-3M melanoma 48.2% | MDA-MB-231 breast 64.3% | RXF 393 renal 88% | SF-268 CNS 84.5% | SF-295 CNS 31.8% | SF-539 CNS 69.6% | UACC-257 melanoma 15.4% | M14 melanoma 41.7%

Nc1nc(Nc2ccccc2SSc2ccccc2Nc2nc(N)nc(-c3cccc(Br)c3)n2)nc(-c2cccc(Br)c2)n1
inactive: DU-145 prostate 62.1% | K-562 leukemia 58.8% | MALME-3M melanoma 99.9% | MDA-MB-231 breast 57.3% | RXF 393 renal 58% | SF-268 CNS 36.9% | SF-295 CNS 29.8% | SF-539 CNS 95.2% | UACC-257 melanoma 112% | M14 melanoma 90.4%

CCNC(=O)N1CCc2cc(OC)c(OCCc3ccc(OC)c(N)c3)cc2C1c1ccc(C)cc1C (stereo not given)
active: RXF 393 renal 7.54%
inactive: DU-145 prostate 16.4% | K-562 leukemia 15.1% | MALME-3M melanoma 62.6% | MDA-MB-231 breast 15% | SF-268 CNS 26.1% | SF-295 CNS 16.1% | SF-539 CNS 13.6% | UACC-257 melanoma 49.1% | M14 melanoma 16.5%

COc1ccc(/C=C/C(=O)c2cc(S(N)(=O)=O)c(OC)cc2OC)cc1
inactive: DU-145 prostate 17.3% | K-562 leukemia 26.1% | MALME-3M melanoma 98% | MDA-MB-231 breast 64.6% | RXF 393 renal 40.1% | SF-268 CNS 80.7% | SF-295 CNS 93.2% | SF-539 CNS 76.4% | UACC-257 melanoma 87.9% | M14 melanoma 84.3%

O=c1c2ccccc2nc(COc2ccccc2)n1NS(=O)(=O)c1ccc(Cl)cc1
inactive: DU-145 prostate 100% | K-562 leukemia 47.3% | MALME-3M melanoma 82.1% | MDA-MB-231 breast 67.4% | RXF 393 renal 97% | SF-268 CNS 88.6% | SF-295 CNS 97.2% | SF-539 CNS 86.9% | UACC-257 melanoma 91.2% | M14 melanoma 74.2%

COc1cc(-c2nc3sccn3c2-c2ccnc(S(C)(=O)=O)n2)ccc1F
active: MALME-3M melanoma 4.8%
inactive: DU-145 prostate 102% | K-562 leukemia 89.6% | MDA-MB-231 breast 87% | RXF 393 renal 84.5% | SF-268 CNS 100% | SF-295 CNS 98.6% | SF-539 CNS 91.5% | UACC-257 melanoma 96.1% | M14 melanoma 97.9%

CCCSc1nc(Nc2ccc(/C(C)=N\NC(N)=S)cc2)c(C#N)c(-c2ccccc2)n1
active: RXF 393 renal -4.63%
inactive: DU-145 prostate 66.3% | K-562 leukemia 56.5% | MALME-3M melanoma 97.9% | MDA-MB-231 breast 72.9% | SF-268 CNS 103% | SF-295 CNS 51.8% | SF-539 CNS 36.4% | UACC-257 melanoma 105% | M14 melanoma 99.6%

COc1cc(OC)c(S(N)(=O)=O)cc1C(=O)/C=C/c1ccc(Cl)cc1
inactive: MALME-3M melanoma 61.4% | MDA-MB-231 breast 11.5% | UACC-257 melanoma 73.6% | M14 melanoma 19.9%
active: DU-145 prostate 5.02% | K-562 leukemia 7.15% | RXF 393 renal -40.4% | SF-268 CNS 6.79% | SF-295 CNS 1.14% | SF-539 CNS 0.148%

CCNC(=O)N1CCc2cc(OC)c(OCCc3ccc(OC)nc3)cc2C1c1ccc(OC)cc1C (stereo not given)
inactive: DU-145 prostate 40.6% | K-562 leukemia 20% | MALME-3M melanoma 49.5% | MDA-MB-231 breast 52.8% | RXF 393 renal 24.7% | SF-268 CNS 32.9% | SF-295 CNS 18.2% | SF-539 CNS 22.6% | UACC-257 melanoma 47% | M14 melanoma 29.7%

O=S(=O)(NC1c2ccccc2C[C@H]1O)c1ccc(Cl)cc1Cl (stereo not given in full)
inactive: DU-145 prostate 114% | K-562 leukemia 95.2% | MALME-3M melanoma 93.6% | MDA-MB-231 breast 99.5% | RXF 393 renal 107% | SF-268 CNS 96.7% | SF-295 CNS 108% | SF-539 CNS 101% | UACC-257 melanoma 102% | M14 melanoma 92.3%
